Only some compounds are listed: those with a hit (about 4.1% of all), similar ones and a draw of the others.
TWEAK-Fn14 inh: blocks TWEAK-Fn14 interaction in a reporter cell assay; AID 1159606; TWEAK-stimulated Fn14 reporter cells, luciferase luminescence, 8 h; inhibition, % at 10 µM; actives 2% (n = 360,000); in the data active = inhibition above about 50%
Shn3 inh set2: Schnurri-3 reporter inhibition in Clone20 osteoblasts; actives 0.52% (n = 360,000); AID 588674; Clone20 osteoblast Shn3 3'UTR firefly luciferase, 24 h; inhibition, % at 12.5 µM;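 active = mean inhibition of at least 75% with every replicate also reaching 75%; inconclusive = mean inhibition at least 75% but some replicate below; inactive = mean inhibition below 75%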;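 also: 0% = median of neutral control wells and 100% = pilot-screen positive control compound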
LMP1 NFkB inh: Epstein-Barr LMP1 NF-kappaB reporter inhibition; actives 0.69% (n = 350,000); inhibition, % at 12.5 µM; LMP1-induced NF-kappaB luciferase reporter cells, luminescence; in the data active = inhibition above about 41%; inconclusive = no clear call, values can overlap the other calls;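 also: 0% = neutral control wells and 100% = reference inhibitor control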
Peg3 prom inh: reduces Peg3 promoter-driven luciferase expression in HeLa. HeLa PEG-Prom luciferase reporter, luminescence, overnight. inhibition, % at 20 µM. actives 1.7% (n = 360,000). AID 588405;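 active = inhibition of at least 50% at 20 µM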
TRPM1 prom inh: reduces MITF-dependent TRPM1 promoter luciferase signal; SK-MEL-5 TRPM1 promoter luciferase, 24 h; inhibition, % at 12.5 µM; actives 0.83% (n = 330,000); AID 488899;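 active = mean inhibition across replicates of 60% or more, whatever share of single replicates reaches that level; inconclusive = some that reach 60%, reason not given; inactive = mean inhibition across replicates below 60%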
TROY signal inh: blocks TROY-dependent signaling in reporter cells | actives 0.98% (n = 360,000) | Q293 LMP1-TROYcd NF-kB luciferase reporter, 4 h | inhibition, % at 10 µM;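 active = compounds whose plate-normalised and pattern-corrected inhibition of the luciferase reporter signal at the single screening dose is 50% or more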
Active calls of the source: *; ? = inconclusive; . = no result shown; ! = a repeat was not active.

SMILES | TWEAK-Fn14 inh | Shn3 inh set2 | LMP1 NFkB inh | Peg3 prom inh | TRPM1 prom inh | TROY signal inh
CN(c1ccccc1)S(=O)(=O)c1cccc(C(=O)Nc2nccs2)c1 | 20 | 18 | -1 | -1 | 5 | 10
COc1ccc(C(=O)CCC(=O)N2CCN(c3cc(C)ccc3C)CC2)cc1 | 7 | 16 | 17 | -5 | 7 | 26
COc1ccc2nc(-c3ccc(F)cc3)sc2c1 | 75* | -11 | 21 | -87 | 21 | 39
Oc1cccc2c(NC(=S)Nc3ccc(SC(F)F)cc3)cccc12 | 60* | -20 | -3 | -155 | 43 | 64*
COc1cccc(/C=N/Nc2snc(SC)c2C#N)c1O | 75* | -9 | -6 | -172 | -8 | 42
COC(=O)C1=C(C)N(Cc2ccccc2)C(=NCC(C)C)N[C@H]1c1cccc(F)c1 | -20 | -10 | 5 | 83* | -4 | -5
CCc1ccc(C2c3[nH]c4ccccc4c3CCN2C(=O)CN2CCN(CC)CC2)cc1 (stereo not drawn) | -6 | -11 | -16 | 84* | 43 | 8
COc1ccc(-n2c(Cc3cccn3C)nnc2SCC(=O)Nc2ccc(C)c(Cl)c2)cc1 | 52* | 11 | -19 | 14 | 4 | -16
Cn1ccc(C(=O)Nc2ccc3c(c2)OCCO3)n1 | 33 | -56 | 31 | -33 | -6 | -33
CN1CCc2c(sc3nc(SCC(N)=O)n(-c4ccccc4)c(=O)c23)C1 | 57* | 7 | -4 | -13 | 0 | .
CC(C)(C)n1nnnc1C(c1ccc(Cl)cc1)N1CCCc2ccccc21 (stereo not drawn) | 14 | 8 | 9 | 10 | 5 | -4
N#CC(C#N)c1ccnc2ccccc12 | 59* | -16 | 43* | 10 | . | 43
CC(C)Oc1ccccc1C1(c2ccccc2)NC(=O)NC1=O (stereo not drawn) | -8 | -31 | -2 | 17 | 4 | 2
Cc1c(CCOC(=O)C2C3CC4CC(C3)CC2C4)sc[n+]1CC(=O)c1ccc(Br)cc1 (stereo not drawn) | -43 | 6 | 8 | 101* | 95*! | 7
O=C(CC(=O)Nc1cc(Cl)ccc1Cl)Nc1cc(Cl)ccc1Cl | -24 | -1 | 4 | 20 | -1 | -22
CCCCCCN[C@H]1CCC2C3CC=C4C[C@@H](O)CC[C@]4(C)C3CC[C@@]21C (stereo partly drawn) | -13 | 5 | -8 | 18 | 1 | 3
O=C(Oc1ccc(NC2=C(Cl)C(=O)c3ccccc3C2=O)cc1)c1ccc([N+](=O)[O-])cc1 | 21 | 6 | 19 | 99* | 82* | 24
CCCCCCCCSC1=CC(=O)C(OC)=C(OC)C1=O | 29 | 95* | -3 | 93* | . | -3
COCCCNC(=O)c1ccccc1Oc1ccccc1 | -2 | 43 | 2 | 3 | 3 | 9
CCOc1ccc(S(=O)(=O)N2CCCCC2)cc1NC(=O)Cc1ccccc1 | 30 | 10 | 19 | 7 | 53 | 51*
O=[N+]([O-])c1ccc(NN=Cc2cccc3ccccc23)nc1 | -39 | -25 | -21 | -72 | -26 | -38
COC(=O)c1ccc(COc2ccccc2/C=C(\C#N)C(=O)Nc2ccc(C)cc2C)cc1 | -44 | -15 | 0 | -23 | -19 | -6
N#Cc1ccc(NC(=S)NC(=O)C2CC2)cc1 | 3 | -19 | -14 | -17 | . | -21
O=C(Nc1ccccc1)c1ccc(-c2ccccc2)s1 | -8 | -50 | -12 | -341 | -86 | -27
COc1ccc(/C=C/C(=O)Nc2ccccc2C(=O)NCC(c2ccc(OC)cc2)N(C)C)cc1 (stereo not drawn) | 28 | -36 | -1 | -79 | -24 | 38
SMILES | TWEAK-Fn14 inh | Shn3 inh set2 | LMP1 NFkB inh | Peg3 prom inh | TRPM1 prom inh | TROY signal inh
Fc1ccc(C2CCNCC2COc2ccc3c(c2)OCO3)cc1 (stereo not drawn) | 15 | 9 | -9 | 61* | -9 | -4
Oc1ccc(C[C@H]2CN([C@@H](Cc3cccc(O)c3)CN3CCC[C@@H]3CN3C(=S)NC[C@@H]3Cc3ccccc3)C(=S)N2CC2CCCCC2)cc1 | 55* | 64 | . | 105* | . | 17
Cc1nn(C(C)C(=O)N2CCc3ccccc3C2)c(=O)c2cc3occc3n12 (stereo not drawn) | 4 | -2 | 0 | 7 | -2 | 22
CN(C)c1ccc(CNCCC(Cc2ccccc2)c2ccco2)cc1 (stereo not drawn) | 1 | 56 | -7 | 50* | 0 | 8
Cc1ccc(CNC(=O)c2oc3ccc(S(=O)(=O)N4CCC5(CC4)OCCO5)cc3c2C)cc1 | 54* | 51 | 3 | 51* | 19 | 34
Cc1ccccc1Nc1ccc(S(=O)(=O)N2CCOCC2)cc1[N+](=O)[O-] | 5 | 11 | -5 | 59* | -1 | 12
COc1cc(-c2cc(NC=O)c3ncc(-c4ccccc4)n3c2)cc(OC)c1OC | 25 | -4 | . | 51* | . | 2
O=C(Nc1ccc(NS(=O)(=O)c2ccccc2)cc1)c1ccc(Cl)cc1 | -25 | 14 | -3 | 13 | -7 | -23
Cc1[nH]c2ccccc2c1C(=O)CSc1nc2ncc(Cl)cc2[nH]1 | -2 | 36 | -18 | 115* | 13 | -20
Clc1ccccc1C1=Nn2c(nnc2-c2ccncc2)SC1 | 64* | 0 | 56* | 2 | -18 | 49
CC(Sc1nnc(CN2CCCC2)n1Cc1ccccc1)C(=O)Nc1ccccc1 (stereo not drawn) | 4 | -9 | -9 | 11 | 19 | 66*
CC(C)N(Cc1nccn1C)C(=O)c1cc(COc2ccc3ncccc3c2)on1 | 21 | 44 | -5 | -11 | 9 | 4
Cc1ccccc1N/N=C/c1c(C)nc2ccccn12 | -24 | 4 | 6 | -6 | 16 | -7
CCCc1nc(NCc2ccco2)c(C#N)c2c1COC(C)(C)C2 | 74* | 7 | 3 | 27 | 2 | .
COc1ccc(-c2cc(=O)oc3cc(O)ccc23)cc1 | 64* | 15 | 19 | 5 | -6 | 26
COc1ccc(S(=O)(=O)N2CCN(C(=O)c3ccc([N+](=O)[O-])o3)CC2)cc1 | -7 | 12 | 6 | -16 | 22 | -26
CC#C[C@@H](CC)c1ccc2ccn(C)c2c1 | -9 | -27 | 0 | -57 | . | -12
CCCCCc1cc(=O)oc2c(C(CCN(CC)CC)c3cc(OC)c(OC)c(OC)c3)c(OC)cc(OC)c12 (stereo not drawn) | -14 | 21 | 0 | 105* | 93* | 5
COc1ccc(NS(=O)(=O)c2cccc(NC(=O)CCC(=O)c3ccc(Cl)cc3)c2)cc1 | 75* | 76 | 15 | 13 | 31 | 34
CC(=O)OCCn1c([N+](=O)[O-])cnc1C=[N+]([O-])C1CCCCC1 | 5 | -15 | -9 | 5 | . | 0

Screening data deposited in PubChem by several laboratories.
